# FLuc counter = counter-screen for miR-21 project: firefly luciferase inhibitors or activators | P08659 | purified FLuc, Km substrates, luminescence inhibition | Potency, µM (top dose mostly 57.5 µM), inactives show at the top dose activity change, negative = inhibition, hits mostly inhibitors | hit rate 6.9% among 360,000;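 further: plate controls were vehicle for no effect and reference inhibitor for full effect; nearly all actives have a fitted effect of over 55% in size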
# Target sequence (P08659 whole entry, looked up): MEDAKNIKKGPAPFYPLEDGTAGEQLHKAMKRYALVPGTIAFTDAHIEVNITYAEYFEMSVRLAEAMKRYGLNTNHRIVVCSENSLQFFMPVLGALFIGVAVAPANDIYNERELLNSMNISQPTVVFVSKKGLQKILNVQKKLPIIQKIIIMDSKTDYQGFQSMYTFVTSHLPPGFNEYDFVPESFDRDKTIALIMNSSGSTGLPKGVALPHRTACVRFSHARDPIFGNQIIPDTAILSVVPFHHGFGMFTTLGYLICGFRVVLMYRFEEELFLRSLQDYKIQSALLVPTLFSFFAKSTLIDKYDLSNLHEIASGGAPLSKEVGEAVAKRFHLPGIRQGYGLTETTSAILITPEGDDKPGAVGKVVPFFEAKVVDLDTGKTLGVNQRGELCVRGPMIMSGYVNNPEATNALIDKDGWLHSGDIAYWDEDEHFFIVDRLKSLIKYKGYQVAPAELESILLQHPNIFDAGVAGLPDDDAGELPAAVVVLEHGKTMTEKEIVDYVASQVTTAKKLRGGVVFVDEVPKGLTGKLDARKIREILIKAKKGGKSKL
#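 Purified P. pyralis luciferase (10nM final) with 10uM D-luciferin and 10uM ATP (Km levels) in 50mM Tris acetate pH 7.5, 10mM Mg acetate, 0.01% Tween-20, 0.05% BSA; qHTS 6-point titration, ~60 µM downward; luminescence read.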
# Luc counter = Kinase-Glo luciferase inhibition (counter-screen); Potency, µM (titrated, usually from 38.3 µM), without a hit: at the highest dose activity change, negative = inhibition, hits mostly inhibitors; hit rate 0.28% among 200,000; AID 1379; Q27757; Kinase-Glo luciferase, ATP luminescence, 8 min; further: on the % scale 0 is the no-effect control and ±100 the full control effect; nearly all actives have a fitted effect of over 60% in size
#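 Kinase-Glo luciferase light output from ATP and luciferin was measured with 10 uM ATP, within the enzyme's linear range. Buffer: 50 mM imidazole pH 7.2, 50 mM KCl, 7 mM MgCl2, 0.01% Tween 20, 0.05% BSA; luminescence read after 8 min at ambient temperature.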
# SMN2 splice enh = SMN2 splice variant enhancement | HEK293 SMN2-luciferase splicing reporter, luminescence, 30-36 h | Potency, µM (doses to about 46.1 µM), for the others: top-dose activity change, positive = activation, most hits filed as activators | hit rate 2.8% among 210,000 | AID 1458; further: % of control where 0% means no effect; nearly all actives have a fitted effect of over 55% in size
#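 HEK293 cells carry an SMN2 minigene-luciferase reporter in which exon 7 inclusion puts luciferase in frame. Cells were seeded at 2000 cells/well, attached for 10-12 hours, then exposed to compounds for 30-36 hours at 37C before ONE-Glo luminescence.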
# ELG1 genotoxic = genotoxicity induction in ELG1-luciferase HEK293T cells; hit rate 1.3% among 330,000; HEK293T ELG1-luciferase reporter, luminescence, 16 h; AID 504466; Potency, µM (top dose mostly 46 µM), without a hit: at the highest dose activity change, positive = activation, most hits filed as activators; further: % of control where 0% means no effect; nearly all actives have a fitted effect of over 60% in size
#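 DMSO vehicle served as control against compound-treated ELG1-luciferase HEK293T cells; exposure lasted 16 hr at 37 °C and 5% CO2, followed by ONE-Glo luminescence detection after 30 min.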
# Rab9 prom act = activates the Rab9 promoter; Huh7 Rab9 promoter-luciferase reporter, luminescence, 24 h; Potency, µM (series often up to 9.22 µM), without a hit: at the top dose activation, negative = inhibition, hits mostly activators; AID 485297; hit rate 2.8% among 320,000; further: % of control where 0% means no effect; nearly all actives have a fitted effect of over 60% in size
#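 Promoter activation is measured as luciferase luminescence in Huh7 cells stably transfected with a Rab9 promoter–luciferase construct, following 24 h compound exposure at 37 °C and 10 min reagent incubation at ambient temperature.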
# NPC1 promoter act = NPC1 promoter activation. hit rate 2.4% among 320,000. Potency, µM (titrated, usually from 9.22 µM), for inactives: at the highest dose activation, most hits filed as activators. Huh7 NPC1 promoter luciferase reporter, 24 h. AID 485313; further: % of control where 0% means no effect; nearly all actives have a fitted effect of over 60% in size
#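 Compounds in DMSO were transferred onto Huh7 NPC1-luciferase reporter cells pre-incubated 2 h; after 24 h at 37 °C, Amplite reagent was dispensed and luminescence recorded 10 min later.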
# An asterisk follows results filed as active; ? = inconclusive; . = no result shown; [ ] = dose if it differs, or a comment. Shown are actives, neighbours in structure and some others; about 7.5% of the full set was active somewhere. The call rests on the fitted dose curve; in most records, active means well fitted curve in the direction sought with a large enough effect; inconclusive means small, poorly fitted or top-dose-only effect, or another doubt; inactive means no such curve, though single readings can be large; an effect the other way counts as inactive or inconclusive. Potency means the concentration at half of the fitted maximal effect.
SMILES,FLuc counter,Luc counter,SMN2 splice enh,ELG1 genotoxic,Rab9 prom act,NPC1 promoter act
COc1ccc2c(Cl)c(C(=O)NN3CCN(C)CC3)sc2c1,-23%,-1%,?,-9%,13%,10%
COc1ccc(-c2onc(C)c2C)cc1S(=O)(=O)N1CCN(c2cc(C)ccc2C)CC1,-2%,.,.,.,.,.
O=C(Nc1ccc(OC(=O)c2cccs2)cc1)c1ccco1,2.7µM*,?,19%,?,10%,0%
COc1cccc(NC(=O)Cn2c(=O)n(-c3cccc(OC)c3)c(=O)c3sc4ccccc4c32)c1,-5%,.,6%,.,.,.
Cc1nc2ccc(NC(=O)NCCCO)cc2s1,2%[2.3 µM],4%,13µM*,14%,?,?
CCCC[C@]12Cc3cc(OC)c(OC)cc3C(O1)c1c(cc(-c3ccccc3)oc1=O)O2,-4%[11.5 µM],.,.,.,-1%[1.84 µM],-1%[1.84 µM]
CC(=O)c1cccc(CN2CCC(n3nccc3NC(=O)c3ccc4c(c3)OCO4)CC2)c1,3%,.,.,-1%,2%,0%
Cc1ccc(N=Nc2c(N)[nH]n3c(=O)cc(C)nc23)cc1,17µM*,-8%,19%,-6%,0%,2%
COc1ccccc1NC(=O)c1c(C)cc(C)nc1SCC(=O)Nc1ccc(C)cc1,-14%,.,.,.,.,.
Cc1ccc(C)n1-n1cnc2sc(-c3ccccc3)cc2c1=O,?,5%,-45%,-4%,-5%,-2%
CCN(CC)C(=O)c1sc2c(c1C)c(=O)n(-c1ccc(C)c(C)c1)c(=O)n2Cc1cc(=O)n2ccccc2n1,-1%,.,.,.,.,.
O=C(CSc1ccccc1)Nc1ccc2c(c1)OCCO2,2.4µM*,.,.,1.6µM*,0.63µM*,0.89µM*
O=C1NC(=S)S/C1=C/c1ccc(Oc2cnccn2)cc1,21µM*,1%,1%,2%,?,15%
COCC(C)n1c(C)cc(C(=O)COC(=O)c2ccc3c(c2)NC(=O)CS3)c1C (stereo not given),?,0%,-25%,-4%,-1%,1%
Cc1ccn2c(NC(=O)c3ccccc3)c(-c3ccccc3)nc2c1,-11%,.,.,3%,9%,2%
COc1cc(/C=C(/C#N)c2nc3ccccc3[nH]2)ccc1OCC(=O)Nc1ccccc1C,4%,-9%,-10%,?,-5%,-4%
O=C(Nc1ccc2c(c1)OCO2)C(=O)c1c[nH]c2ccccc12,0.67µM*,.,.,1.8µM*,0.71µM*,0.4µM*
O=C(NOCc1ccccc1)c1ccccc1,6µM*,.,.,6.5µM*,1.8µM*,3.2µM*
Cc1coc2c1c(C)cc1oc(=O)c(CC(=O)NCCCCCC(=O)O)c(C)c12,?,.,.,3%,-3%,-1%
CC1Cc2cc(S(=O)(=O)NCc3ccc(N(C)C)cc3)ccc2N1C(=O)C1CCC1 (stereo not given),-12%,.,.,.,.,.
COCCNC(=O)c1ccc2c(c1)N(Cc1cc(C)ccc1C)C(=O)c1ccccc1S2(=O)=O,-6%,.,15%,.,.,.
Cc1ccn2c(c1)nc(=S)n2C(=O)c1ccccc1,0.13µM*,?,0.5µM*,?,0.25µM*,0.4µM*
O=[N+]([O-])c1ccc(Cl)c(S(=O)(=O)Nc2cccc(-c3ccc(N4CCCC4)nn3)c2)c1,15µM*,.,.,13%,23%,17%
O=C(O/N=C1/CCSc2ccccc21)c1ccccc1,0.67µM*,?,-12%,0%,-5%,7%
O=C(CN1C(=O)/C(=C/c2ccc(Cl)cc2)SC1=S)NC1C=CS(=O)(=O)C1 (stereo not given),-7%,.,.,1%[9.26 µM],1%,-7%
SMILES,FLuc counter,Luc counter,SMN2 splice enh,ELG1 genotoxic,Rab9 prom act,NPC1 promoter act
CCOc1ccc2nc(SCc3ccccc3C#N)sc2c1,7.6µM*,0%,11µM*,?,2.5µM*,3.2µM*
CCOc1ccc(N(CC(=O)Nc2ccccc2CC)S(=O)(=O)c2c(C)noc2C)cc1,-2%,.,-29%,.,.,.
Cc1c(C(=O)Nc2cccc(F)c2)cnn1-c1ccccc1,6µM*,.,.,?,1.4µM*,1.6µM*
Cc1nn(-c2ccccc2)c(C)c1/C=N/Nc1nc2ccccc2[nH]1,0.85µM*,10µM*,3.2µM*,5.2µM*,0.5µM*,0.71µM*
O=C(NCCSCc1ccco1)Nc1ccccc1,17µM*,-3%,.,12%,24%,26%
Cc1cc(C(=O)CSc2nnnn2-c2ccc(Cl)cc2)c(C)n1CC1CCCO1 (stereo not given),6%,2%,-8%,13%,-2%,-3%
Cc1ccc(/C=C/C(=O)c2ccc([N+](=O)[O-])o2)cc1,?,.,.,-9%,-38%,-32%
CCOc1ccc(-c2csc(NC(=O)c3cccc(N4C(=O)CCC4=O)c3)n2)cc1,9.5µM*,.,.,-2%,-6%,-4%
CCc1ccc(Nc2nnc(SCC(=O)Nc3ccc(C(=O)O)cc3)s2)cc1,0.54µM*,.,.,6%,18%,18%
COc1ccc(CN2COc3ccc4c(-c5ccc(OC)cc5)cc(=O)oc4c3C2)cc1,0%,.,-7%,.,.,.
CCOC(=O)c1c[nH]n(-c2ccc(C)cc2)c1=O,?,2%,9%,11%,29%,14%
Cc1ccc(-c2nnc3ccccc3c2C(=O)Nc2ccc(C)c(F)c2)cc1,-12%,.,.,.,.,.
COc1cc(/C=C2\N=C3CCCCCN3C2=O)ccc1O,17µM*,-8%,?,?,16%,2%
O=C(NCCSc1ccccc1)c1ccccc1Cl,7.6µM*,-4%,11µM*,13µM*,3.2µM*,2.5µM*
NS(=O)(=O)c1ccc(CCNC(=O)c2ccc3c(c2)OCO3)cc1,3%,.,.,2%,0%,-4%
Cc1ccccc1C(=O)Nc1cccc(C(=O)N/N=C/c2cc(Cl)cc([N+](=O)[O-])c2O)c1,21µM*,.,.,14%,1%,1%
COc1ccccc1NC(=O)C(=O)c1cn(CC(=O)N2CCCC2)c2ccccc12,4.8µM*,.,.,13%,?,?
COc1cc(OC)cc(-n2c(=O)c3ccccc3n(Cc3ccccc3C#N)c2=O)c1,-1%,.,-3%,.,.,.
O=C(/C=C/c1cccs1)Nc1ccc(S(=O)(=O)Nc2ncccn2)cc1,-13%,.,.,0%,-6%,-9%
COc1ccc(F)cc1S(=O)(=O)Nc1cccc(-c2ccc(N3CCCCCC3)nn2)c1,9.5µM*,.,.,.,.,.
COc1cc2c(cc1OC)C(C(=O)Nc1ccc(F)c(Cl)c1)CC(=O)N2 (stereo not given),3%,.,.,-5%,5%,-7%
O=[N+]([O-])c1ccc(Cl)c(S(=O)(=O)Nc2ccc(-c3ccc(N4CCCC4)nn3)cc2)c1,21µM*,.,.,6%,-3%,-1%
Cc1cccc(/N=C/c2nc(-c3ccccc3Br)oc2O)n1,7.6µM*,-3%,-22%,2%,-2%,-1%
CCOC(=O)C1CCN(S(=O)(=O)c2cccc(-c3cn4cc(C)ccc4n3)c2)CC1,8.5µM*,1%,-48%,-7%,-10%,0%
O=C(O)c1ccc(Oc2nc3ccccc3s2)cc1,.,-6%[7.66 µM],?,.,.,.
O=C(Nc1nnc(SCC(=O)N2CCOCC2)s1)c1ccccc1Cl,8.5µM*,-9%,-7%,13%,?,?
CCOc1ccc2nc(SCC(=O)NC3CC3)sc2c1,5%,.,.,-8%,?,?

# Compound activity as filed in PubChem BioAssay.
